# Assay results taken from PubChem BioAssay (NCI).
# The panel holds about 83,000 compounds, 20% with a hit somewhere; the sample as a whole holds those more often.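 Step 1: grow cells in 96-well plates. Step 2: add test compound at a single concentration. Step 3: incubate 48 h. Step 4: record percent growth.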 Calls of active or inactive are those of the source. How the source made its calls: active means growth percent below 10; inactive means the rest.
# Test system: SNB-75 CNS
# Test: NCI-60 one-dose screen, 48 h (100 = growth as untreated, 0 = no growth, -100 = all killed)
# Settings: 10 µM unless noted
row,Structure (SMILES),growth
1,COc1ccc2c(CCCCC(c3ccccc3)c3ccccc3)c3[n+](cc2c1OC)CCc1cc2c(cc1-3)OCO2,-74% (active)
2,CCN1CCN(c2cc(C)nc(N(CCCNc3ccnc4cc(Cl)ccc34)Cc3ccc4c(c3)OCO4)n2)CC1,-15% (active)
3,O=C(Nc1ccc(C(=O)Nc2ccc(C3=NCCCN3)cc2)cc1)Nc1ccc(C2=NCCCN2)cc1,91% (inactive)
4,CCOC(=O)C1=C(C)N=C2Sc3cc(OC(F)(F)F)ccc3N2[C@H]1c1ccccn1,63.4% (inactive)
5,Nc1c2c(c(O)c3c1=C(CO)C=N3)=NCCS2,-79.2% (active)
6,C[C@@H](C[C@H](CCO)c1cc(C(F)(F)F)cc(C(F)(F)F)c1)c1ccc2ccccc2c1,88.5% (inactive)
7,CN(N)c1nc2sc3c(c2c(=O)[nH]1)CCCC3,91.9% (inactive)
8,Cc1cc(N(CCNc2ccnc3cc(Cl)ccc23)Cc2ccc3c(c2)OCO3)nc(N2CCN(C)CC2)n1,32.4% (inactive)
9,C[N+](C)(CCOC(c1ccccc1)c1ccccc1)CC(=O)OCc1ccccc1,76% (inactive)
10,CC1(/C=N/NC(N)=S)NC(=O)NC1=O (stereo not drawn),90.6% (inactive)
11,[2H]C1([2H])[C@H](C)O[C@H](C)C([2H])([2H])N1c1ccc(NC(=O)c2cccc(-c3ccc(OC(F)(F)F)cc3)c2C)cn1,72.1% (inactive)
12,N#Cc1cc2[nH]c3ccc(OC(F)(F)F)cc3c2oc1=O,53.6% (inactive)
13,COc1ccc2c(c1OC)C(=O)O[C@@H]2[C@H]1c2c(c(C#CC#Cc3ccc(F)c(F)c3)c3c(c2OC)OCO3)CCN1C,89.6% (inactive)
14,CCC1(/C=N/NC(N)=S)NC(=O)NC1=O (stereo not drawn),95.9% (inactive)
15,CC(C)C1CCC(C)C(C2(C#N)C(N)=NC(N)=C2C#N)C1=O (stereo not drawn),84% (inactive)
16,NC(=O)c1n[nH]n2c1nc(=O)c1c3c(sc12)CCCC3,102% (inactive)
17,CCOC(=O)C1=C(C)NC(=O)NC1c1cc(=O)oc2ccc(C)cc12 (stereo not drawn),97% (inactive)
18,C=CC(=O)N(C)[C@H]1C[C@H]2OC(C)(C1OC)n1c3ccccc3c3c4c(c5c6ccccc6n2c5c31)C(=O)NC4 (stereo partly drawn),-16.8% (active)
19,Cc1cc2c(-c3nc4ccccn4c3Nc3cccc4ccccc34)c(O)c(O)cc2c(O)c1-c1c(C)cc2c(-c3nc4ccccn4c3Nc3cccc4ccccc34)c(O)c(O)cc2c1O,30% (inactive)
20,N#CC1(C#N)C(c2cccs2)NC(c2cccs2)C1(C#N)C#N (stereo not drawn),75.1% (inactive)

row,Structure (SMILES),growth
1,CC1CCC(n2cnc3c(Cl)ncnc32)O1 (stereo not drawn),91.9% (inactive)
2,Oc1ccc(/C=N/Nc2nnc(N/N=C/c3ccc(O)cc3O)c3ccccc23)c(O)c1,-46.9% (active)
3,CCc1ccc(/C=C/c2ccc(O)c3ncccc23)[n+](C)c1,48.1% (inactive)
4,COc1ccc(OC)c(NC2=C(SCCc3ccccc3)C(=O)c3ccccc3C2=O)c1,78% (inactive)
5,CCN1/C(=C/C=C/c2n(-c3ccccc3)c3ccc(-c4nc5ccccc5s4)cc3[n+]2CC)N(c2ccccc2)c2ccc(-c3nc4ccccc4s3)cc21,18.6% (inactive)
6,COC(=O)c1[nH]cnc1/N=N/N(C)CCO,79% (inactive)
7,O=C1CC(c2ccc(Cl)cc2)c2ncn(-c3cccc(Cl)c3)c2N1 (stereo not drawn),36.2% (inactive)
8,COC(=O)CC[C@@H](C)[C@H]1CC[C@H]2C3CC[C@@H]4C[C@@H]5CC[C@]4(C)[C@@]3(O5)[C@H](Br)[C@@H](Br)[C@]12C (stereo partly drawn),84.3% (inactive)
9,CC(=O)OCCC/C(=C\c1ccc2ccccc2c1)[N+](=O)[O-],-88.9% (active)
10,COc1cc(-c2cc(-c3ccc(Nc4ccnc5cc(Cl)ccc45)cc3)nc(N3CCOCC3)n2)cc(OC)c1OC,-25.3% (active)
11,CCOC(=O)Sc1ncnc2nc[nH]c12,62% (inactive)
12,COc1cc2c3c(c1)nc(C)n3CCC2,83.4% (inactive)
13,CCCCCCCC(=O)SCC/C=C/[C@@H]1CC(=O)NCc2cccc(n2)C2=N[C@@](C)(CS2)C(=O)N[C@@H](C(C)C)C(=O)N1,24.5% (inactive)
14,COc1ccc2c(CCc3ccc(Cl)cc3)c3[n+](cc2c1OC)CCc1cc2c(cc1-3)OCO2,58% (inactive)
15,CC(=O)C(C(C)=O)C(c1ccccc1)C(C(C)=O)C(C)=O,95.1% (inactive)
16,Cc1ccc(NC(=O)NC(=O)CSc2nc3ccccc3nc2C)cc1,70.8% (inactive)
17,Cc1cc(N(CCNc2ccnc3cc(Cl)ccc23)Cc2ccc3c(c2)OCO3)nc(N2CCCC2)n1,-46.7% (active)
18,O=C(Nc1ccc(C2=NCCCN2)cc1)c1ccc(C(=O)Nc2ccc(C3=NCCCN3)cc2)nc1,87% (inactive)
19,COC(=O)C1=C(C(=O)OC)C23C=C(C)C1C2=C(C)C1(CC1)[C@@](C)(O)C3=O (stereo partly drawn),-56.5% (active)

# Test system: SNB-19 CNS
# Test: as above
# Settings: 10 µM unless noted
row,Structure (SMILES),growth
1,COc1ccc2c(CCCCC(c3ccccc3)c3ccccc3)c3[n+](cc2c1OC)CCc1cc2c(cc1-3)OCO2,-65.2% (active)
2,CCN1CCN(c2cc(C)nc(N(CCCNc3ccnc4cc(Cl)ccc34)Cc3ccc4c(c3)OCO4)n2)CC1,16.3% (inactive)
3,O=C(Nc1ccc(C(=O)Nc2ccc(C3=NCCCN3)cc2)cc1)Nc1ccc(C2=NCCCN2)cc1,95.6% (inactive)
4,CCOC(=O)C1=C(C)N=C2Sc3cc(OC(F)(F)F)ccc3N2[C@H]1c1ccccn1,37.9% (inactive)
5,Nc1c2c(c(O)c3c1=C(CO)C=N3)=NCCS2,-93.7% (active)
6,C[C@@H](C[C@H](CCO)c1cc(C(F)(F)F)cc(C(F)(F)F)c1)c1ccc2ccccc2c1,107% (inactive)
7,CN(N)c1nc2sc3c(c2c(=O)[nH]1)CCCC3,105% (inactive)
8,Cc1cc(N(CCNc2ccnc3cc(Cl)ccc23)Cc2ccc3c(c2)OCO3)nc(N2CCN(C)CC2)n1,29.4% (inactive)
9,C[N+](C)(CCOC(c1ccccc1)c1ccccc1)CC(=O)OCc1ccccc1,106% (inactive)
10,CC1(/C=N/NC(N)=S)NC(=O)NC1=O (stereo not drawn),108% (inactive)
11,[2H]C1([2H])[C@H](C)O[C@H](C)C([2H])([2H])N1c1ccc(NC(=O)c2cccc(-c3ccc(OC(F)(F)F)cc3)c2C)cn1,65.7% (inactive)
12,N#Cc1cc2[nH]c3ccc(OC(F)(F)F)cc3c2oc1=O,93.6% (inactive)
13,COc1ccc2c(c1OC)C(=O)O[C@@H]2[C@H]1c2c(c(C#CC#Cc3ccc(F)c(F)c3)c3c(c2OC)OCO3)CCN1C,103% (inactive)
14,CCC1(/C=N/NC(N)=S)NC(=O)NC1=O (stereo not drawn),109% (inactive)
15,CC(C)C1CCC(C)C(C2(C#N)C(N)=NC(N)=C2C#N)C1=O (stereo not drawn),101% (inactive)
16,NC(=O)c1n[nH]n2c1nc(=O)c1c3c(sc12)CCCC3,104% (inactive)
17,CCOC(=O)C1=C(C)NC(=O)NC1c1cc(=O)oc2ccc(C)cc12 (stereo not drawn),106% (inactive)
18,C=CC(=O)N(C)[C@H]1C[C@H]2OC(C)(C1OC)n1c3ccccc3c3c4c(c5c6ccccc6n2c5c31)C(=O)NC4 (stereo partly drawn),-1.51% (active)
19,Cc1cc2c(-c3nc4ccccn4c3Nc3cccc4ccccc34)c(O)c(O)cc2c(O)c1-c1c(C)cc2c(-c3nc4ccccn4c3Nc3cccc4ccccc34)c(O)c(O)cc2c1O,15.6% (inactive)
20,N#CC1(C#N)C(c2cccs2)NC(c2cccs2)C1(C#N)C#N (stereo not drawn),106% (inactive)

row,Structure (SMILES),growth
1,CC1CCC(n2cnc3c(Cl)ncnc32)O1 (stereo not drawn),82.3% (inactive)
2,Oc1ccc(/C=N/Nc2nnc(N/N=C/c3ccc(O)cc3O)c3ccccc23)c(O)c1,-1.04% (active)
3,CCc1ccc(/C=C/c2ccc(O)c3ncccc23)[n+](C)c1,41.1% (inactive)
4,COc1ccc(OC)c(NC2=C(SCCc3ccccc3)C(=O)c3ccccc3C2=O)c1,82.2% (inactive)
5,CCN1/C(=C/C=C/c2n(-c3ccccc3)c3ccc(-c4nc5ccccc5s4)cc3[n+]2CC)N(c2ccccc2)c2ccc(-c3nc4ccccc4s3)cc21,24.7% (inactive)
6,COC(=O)c1[nH]cnc1/N=N/N(C)CCO,103% (inactive)
7,O=C1CC(c2ccc(Cl)cc2)c2ncn(-c3cccc(Cl)c3)c2N1 (stereo not drawn),50% (inactive)
8,COC(=O)CC[C@@H](C)[C@H]1CC[C@H]2C3CC[C@@H]4C[C@@H]5CC[C@]4(C)[C@@]3(O5)[C@H](Br)[C@@H](Br)[C@]12C (stereo partly drawn),106% (inactive)
9,CC(=O)OCCC/C(=C\c1ccc2ccccc2c1)[N+](=O)[O-],-39.5% (active)
10,COc1cc(-c2cc(-c3ccc(Nc4ccnc5cc(Cl)ccc45)cc3)nc(N3CCOCC3)n2)cc(OC)c1OC,28.8% (inactive)
11,CCOC(=O)Sc1ncnc2nc[nH]c12,91.1% (inactive)
12,COc1cc2c3c(c1)nc(C)n3CCC2,101% (inactive)
13,CCCCCCCC(=O)SCC/C=C/[C@@H]1CC(=O)NCc2cccc(n2)C2=N[C@@](C)(CS2)C(=O)N[C@@H](C(C)C)C(=O)N1,38.6% (inactive)
14,COc1ccc2c(CCc3ccc(Cl)cc3)c3[n+](cc2c1OC)CCc1cc2c(cc1-3)OCO2,28.3% (inactive)
15,CC(=O)C(C(C)=O)C(c1ccccc1)C(C(C)=O)C(C)=O,102% (inactive)
16,Cc1ccc(NC(=O)NC(=O)CSc2nc3ccccc3nc2C)cc1,80.8% (inactive)
17,Cc1cc(N(CCNc2ccnc3cc(Cl)ccc23)Cc2ccc3c(c2)OCO3)nc(N2CCCC2)n1,26.5% (inactive)
18,O=C(Nc1ccc(C2=NCCCN2)cc1)c1ccc(C(=O)Nc2ccc(C3=NCCCN3)cc2)nc1,96.8% (inactive)
19,COC(=O)C1=C(C(=O)OC)C23C=C(C)C1C2=C(C)C1(CC1)[C@@](C)(O)C3=O (stereo partly drawn),7.17% (active)
